Assay results as given in PubChem BioAssay AID940 (Emory University Molecular Libraries Screening Center, 2007).
The whole screen tested about 260,000 compounds, of which about 2,200 (0.85%) were called active. This excerpt belongs to a sample that is enriched for actives. Unmarked numbers belong to inactive results.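 How the source made its calls: active means compounds whose cAMP rise, as percent of the full-agonist control response, exceeds 60; inactive means the rest.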

These compounds were tested against Prostaglandin E2 receptor EP2 subtype (Homo sapiens) (UniProt P43116) (assay: EP2 receptor modulators, cAMP readout, primary screen, cell-based, HTRF cAMP, PGE2 stimulation (AID 940;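 further: rat C6 glioma line stably carrying human EP2 under a CMV promoter; the protocol text gives 20 µM as final concentration; 100% = response of wells given 1 µM PGE2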)). Conditions: EP2-expressing cells, cAMP HTRF FRET, PGE2 co-stimulation; at 25 µM; stronger effect = higher value.
Sequence of Prostaglandin E2 receptor EP2 subtype (Homo sapiens) (P43116 whole entry, looked up): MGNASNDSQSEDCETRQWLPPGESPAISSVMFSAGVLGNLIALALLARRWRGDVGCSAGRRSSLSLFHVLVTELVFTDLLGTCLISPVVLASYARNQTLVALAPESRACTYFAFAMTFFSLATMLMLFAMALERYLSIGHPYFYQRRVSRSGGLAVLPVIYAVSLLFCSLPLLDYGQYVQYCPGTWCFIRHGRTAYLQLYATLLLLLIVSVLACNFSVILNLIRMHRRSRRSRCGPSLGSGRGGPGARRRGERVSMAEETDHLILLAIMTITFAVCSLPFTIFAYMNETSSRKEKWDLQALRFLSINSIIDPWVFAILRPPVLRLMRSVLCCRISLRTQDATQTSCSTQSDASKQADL

SMILES	induction
Cc1cc2nc(C(F)(F)F)cc(-c3cccs3)n2n1	19.1%
Cc1ccc2cc(CN(Cc3ccccc3)C(c3nnnn3C3CCCCC3)C(C)C)c(=O)[nH]c2c1C (centres undefined)	45.6%
Cn1c(C(=O)O)ccc1S(=O)(=O)N(Cc1ccccc1)Cc1ccccc1	21.3%
Cn1c(=O)c2c(nc(N3CCN(c4ccccc4)CC3)n2CCC#N)n(C)c1=O	-28.3%
CC1(C)C2CCC1(C)C(OC(=O)c1ccc(O)cc1)C2 (centres undefined)	67.5% (active)
CCOC(=O)c1nnn(-c2nonc2OC)c1-c1ccccc1	11.4%
COC(=O)CSc1nc(C2CC2)nc2ccccc12	4.21%
CCn1c2ccccc2c2cc(CC(N)=O)ccc21	13.3%
COCCNC(=O)Cn1nc2c(C)cc3cc(C)cc(C)c3n2c1=O	-32.1%
COCCn1c(=O)n(CC(=O)N2CCN(c3ccccc3F)CC2)c2cccnc21	0.09%
O=C(Cn1nc(-c2ccncc2)oc1=O)N1CCCCC1	-10.9%
C#CCSc1nnc(-c2sc3ccccc3c2Cl)o1	40.2%
O=[N+]([O-])c1ccc(Sc2nc3c(c(C(F)(F)F)n2)CCCC3)nc1	34.3%
CC1=CC(C)(C)N(C(=O)CSc2nnc(-c3ccccc3)o2)c2ccc(C)cc21	61.5% (active)
CCc1cc(N2C3CCC2CC(O)(c2ccco2)C3)n2nc3nc(C)cc(C)c3c2n1 (centres undefined)	13.8%
O=C(CSc1nnc2c(n1)[nH]c1ccc(F)cc12)Nc1cccc2ccccc12	-43.9%
C=CCn1c(SCC(=O)Nc2ccccc2F)nc2sc(C)c(C)c2c1=O	-87.9%
COc1cccc(NC(=O)c2ccccc2SC)c1	61.4% (active)
Cc1ccc(C(=O)c2c(NC(=O)c3ccncc3)sc3c2CCCC3)cc1	68.7% (active)
CCn1c(COc2ccc(OC)cc2)nnc1SC(C)C(=O)Nc1ccccc1C (centres undefined)	28.9%
C/C(Cl)=C\CSc1nc(N2CCOCC2)c2c(c1C#N)CC(C)(C)OC2	67.7% (active)
COc1ccccc1NC(=S)N1CCN(C(c2ccccc2)c2ccccc2)CC1	61.4% (active)
Cn1c(=O)[nH]c(=O)c2c1nc(NCCCO)n2Cc1cccc2ccccc12	22%
OC[C@H]1O[C@@H](n2cnc3c(N[C@H]4CC5CCC4C5)ncnc32)[C@H](O)[C@@H]1O (some centres undefined)	0.16%
COc1ccc(C2CC(c3cccs3)=NN2c2ccc(F)cc2)cc1OC (centres undefined)	13.2%
CCC(c1nnnn1C1CCCC1)N(Cc1cccs1)Cc1cc2cccc(C)c2[nH]c1=O (centres undefined)	46.6%
Cc1cc(C)nc(N2CCC(C(=O)NCC(N)=O)CC2)n1	-4.46%
COc1ccc(C2CC(c3cccs3)=NN2c2ccccc2)cc1 (centres undefined)	21.6%
Cc1cc(=O)[nH]c(SCC(N)=O)c1C#N	24.2%
